The target of experiment [1] is Guanidinoacetate N-methyltransferase (Homo sapiens) (UniProt Q14353). As to the kind of experiment: Confirmatory Screen for Target Class Profiling of Small Molecule Inhibitors of Methyltransferases (AID 1745852). On activity change, negative = inhibition: on the % scale 0 is the no-effect control and ±100 the full control effect. The conditions noted are these: activity change, negative = inhibition: at 57.3 µM (top of the series) unless noted.
Experiment [2] has as its target Nicotinamide N-methyltransferase (Homo sapiens) (UniProt P40261). Described as above. The conditions noted are these: MTase-Glo luminescence, SAH detection, recombinant enzyme; measured here: NNMT max response; stronger effect = lower value.
Experiment [3] deals with Phenylethanolamine N-methyltransferase (Homo sapiens) (UniProt P11086). The description is as above. To be noted: MTase-Glo luminescence, SAH detection, recombinant enzyme; measured here: PNMT max response; stronger effect = lower value.
Chain of Phenylethanolamine N-methyltransferase (Homo sapiens) (P11086 whole entry, looked up): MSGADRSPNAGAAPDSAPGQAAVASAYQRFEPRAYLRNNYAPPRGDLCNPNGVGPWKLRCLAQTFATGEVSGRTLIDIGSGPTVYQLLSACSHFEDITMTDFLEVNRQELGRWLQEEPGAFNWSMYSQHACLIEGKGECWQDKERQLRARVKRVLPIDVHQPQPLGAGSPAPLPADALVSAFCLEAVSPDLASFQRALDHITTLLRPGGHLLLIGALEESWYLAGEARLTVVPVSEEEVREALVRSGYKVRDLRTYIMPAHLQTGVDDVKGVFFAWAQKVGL
Experiment [4] can be described thus: NCATS anti-infectives library activity on HEK293 viability as a counter-qHTS vs the C. elegans viability qHTS (AID 1745854; active means well fitted cell-killing curve with a large enough effect). A digest of the protocol:
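CellTiter-Glo luminescence, read on a CCD imager, scored viability of HEK293 cells after 24 hr compound exposure at 37C. Library tested in several concentrations, 1:5 steps, up to 41.7 uM; digitonin served as control.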

The structures appear in SMILES notation. Inconclusive results are not listed. Active and inactive are the calls of the source. Unless noted, the call rests on the fitted dose curve.
Potency means the concentration at half of the fitted maximal effect.

Chain of Nicotinamide N-methyltransferase (Homo sapiens) (P40261 whole entry, looked up): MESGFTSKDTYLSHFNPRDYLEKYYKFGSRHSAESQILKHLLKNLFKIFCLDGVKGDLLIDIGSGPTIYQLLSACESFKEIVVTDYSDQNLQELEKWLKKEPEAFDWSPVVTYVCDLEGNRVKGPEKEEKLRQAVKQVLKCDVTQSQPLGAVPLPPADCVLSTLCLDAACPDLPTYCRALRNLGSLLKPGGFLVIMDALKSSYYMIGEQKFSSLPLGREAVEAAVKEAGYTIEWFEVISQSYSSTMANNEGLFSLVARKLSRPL

For the compound `COC(=O)C1=CO[C@@H](O[C@@H]2O[C@H](CO)[C@@H](O)[C@H](O)[C@H]2O)[C@H]2[C@@H]1CC(OC)O[C@@H]2C` (stereo partly drawn), the activity change, negative = inhibition in experiment [1] is -2.71% [at 29.8 µM]. The activity is -1.72% in experiment [2] and -2.32% in experiment [3].

Consider `C=C(C(=O)O)[C@@H]1CC[C@@]2(C)CC[C@H](O)[C@@]2(C(C)=O)C1`, for which the activity change, negative = inhibition in experiment [1] is -6.04%. In addition, the activity was -3.52% in experiment [2] and -3.81% in experiment [3].

For `C=C1C(=O)O[C@@H]2/C=C(\C)C(=O)/C=C/[C@](C)(O)C[C@@H](OC(=O)C(C)C)[C@@H]12`, in experiment [1], the activity change, negative = inhibition is -3.22%. The results for the activity in experiment [2] and in experiment [3] were -1.46% and -0.934%, respectively.

Consider `CCS(=O)(=O)N1CCN(c2ccc(Nc3ncc(C(N)=O)c(NC4CC4)n3)cc2)CC1`, for which, in experiment [1], the activity change, negative = inhibition is 0%. For the same compound, the activity in experiment [2] is -70.8%; in experiment [3] it was -8.46%.

`COc1cc2nc(N3CCC(N4CCCCC4)CC3)nc(NC3CCCCCC3)c2cc1OC`: the Potency in experiment [1] is 42.9 µM (active). The activity in experiment [2] is -54.7%; in experiment [3], -35.6%.

With `CC(Oc1cc(-n2cnc3ccc(CN4CCN(C)CC4)cc32)sc1C(N)=O)c1ccccc1C(F)(F)F` (stereo not drawn), the Potency in experiment [1] is 30.4 µM (active). The activity in experiment [2] is -27.1%; in experiment [3], -38.1%.

As to `CNC(=O)c1ccccc1Nc1nc(Nc2ccc(N3CCNCC3)cc2)ncc1Cl`, in experiment [1], the activity change, negative = inhibition was -14.2%. Besides, the figures for the activity in experiment [2] and in experiment [3] were -58.7% and -30.9%, respectively.

Turning to `NC[C@@](O)(c1ccc(Cl)cc1)c1ccc(-c2cn[nH]c2)cc1`, in experiment [1], the activity change, negative = inhibition worked out at 0%. The activity in experiment [2] is -0.549%; in experiment [3], -0.0519%.

On to `Cc1cc(N(C)C)ccc1-c1nc2ccc(-c3nc4ccc(N5CCN(C)CC5)cc4[nH]3)cc2[nH]1`, for which the activity change, negative = inhibition in experiment [1] stood at 0%. In addition, the activity in experiment [2] was -5.28%; in experiment [3], -3.42%.

`CN1CCN(C(=O)c2ccc3cc(CCNc4ncnc5ccc(C#N)cc45)ccc3c2)CC1`: the activity change, negative = inhibition in experiment [1] was -3.33%. The results for the activity in experiment [2] and in experiment [3] were -11.9% and -8.1%, respectively.

For the compound `CCCCc1nc2cc(/C=C/C(=O)NO)ccc2n1CCN(CC)CC`, the activity change, negative = inhibition in experiment [1] turned out to be 4.34%. The activity in experiment [2] is -2.78%; in experiment [3] it was 3.65%. In experiment [4], the Potency entry was “inactive”.

As to `CN(c1ccccc1CNc1nc(Nc2ccc3c(c2)CC(=O)N3)ncc1C(F)(F)F)S(C)(=O)=O`, the activity change, negative = inhibition in experiment [1] is -2.47%. In addition, the figures for the activity in experiment [2] and in experiment [3] were -47.3% and -5.42%, respectively.

As to `COC(=O)C1=CO[C@@H](O[C@@H]2O[C@H](CO[C@@H]3O[C@H](COC(=O)/C=C/c4cc(OC)c(O)c(OC)c4)[C@@H](O)[C@H](O)[C@H]3O)[C@@H](O)[C@H](O)[C@H]2O)[C@@H]2C(CO)=CC[C@H]12`, in experiment [1], the activity change, negative = inhibition is -1.94% [at 19.1 µM]. The activity in experiment [2] was -1.52%; in experiment [3], -1.68%.

Regarding `CC(C)CCC1(O)C(=O)C(C)(C)C(O[C@@H]2O[C@H](CO)[C@@H](O)[C@H](O)[C@H]2O)C(C)(C)C1O` (stereo partly drawn), the activity change, negative = inhibition in experiment [1] is -2.97% [at 29.8 µM]. Moreover, the activity in experiment [2] was -3.79%; in experiment [3], -2.04%.

`COc1cc2c(cc1OC)N1C(=O)C[C@]34C=CCN5CC[C@@H]2[C@@H](CC3)[C@]514`: the Potency entry in experiment [1] is “inactive”. For the same compound, the activity in experiment [2] was found to be 1.78%; in experiment [3] it was 3.88%.

Consider `Cc1cc(=O)oc2c(C=O)c(O)ccc12`, for which the Potency in experiment [1] was 17.1 µM (active). The activity in experiment [2] was -24%; in experiment [3] it was -37.6%.

Consider `C=C(F)c1sc(CNCCCNc2cc(=O)c3ccccc3[nH]2)c(C)c1Br`, for which, in experiment [1], the activity change, negative = inhibition is -1.39%. Besides, the figures for the activity in experiment [2] and in experiment [3] were -33.7% and -2.47%, respectively.

`CC(C)c1cc(CNc2nc(Nc3cc(C4CC4)[nH]n3)cc(N3CCN(C)CC3)n2)on1`: the activity change, negative = inhibition in experiment [1] was -5.05%. In addition, the activity in experiment [2] was -12.7%; in experiment [3] it was -6.69%.

On to `Cc1c[nH]c2nccc(Oc3c(F)cc(Nc4cc(Cl)nc(N)n4)cc3F)c12`, for which the activity change, negative = inhibition in experiment [1] amounted to 0%. The activity in experiment [2] is -27.7%; in experiment [3], -3.98%.

As for `O=C(c1ccccc1)c1ccc2nc(NC(=O)c3csc(C4CCN(c5ncnc6ccsc56)CC4)n3)[nH]c2c1`, the activity change, negative = inhibition in experiment [1] was found to be 0.0948%. Further, the activity was -42% in experiment [2] and -13.7% in experiment [3]. In addition, the Potency in experiment [4] is 10 µM (active).

In the case of `CC1=CC(=O)CC(C)(C)C1CCC(C)O[C@@H]1O[C@H](CO[C@@H]2OC[C@@H](O)[C@H](O)[C@H]2O)[C@@H](O)[C@H](O)[C@H]1O` (stereo partly drawn), in experiment [1], the activity change, negative = inhibition was 0% [at 29.8 µM]. Besides, the activity was 0.168% in experiment [2] and 0.0687% in experiment [3].

`CC(=O)OC/C=C(\C)C(CC1C(C)=C(OC(C)=O)C(=O)C2C(C)(C)C(O)CCC12C)OC(C)=O` (stereo not drawn): the activity change, negative = inhibition in experiment [1] was -2.29% [at 29.8 µM]. The activity in experiment [2] was -5.45%; in experiment [3] it was -0.876%.

`N#Cc1cnc2cnc(NCc3cccnc3)cc2c1Nc1ccc(F)c(Cl)c1`: in experiment [1], the activity change, negative = inhibition is -3.05%. The activity in experiment [2] was -57.3%; in experiment [3], -6.2%.

On to `COc1cc(OC)cc(C(=O)Nc2ccc(Cl)c(-c3nc4ccc(N(C)C)cc4[nH]3)c2)c1`, for which the activity change, negative = inhibition in experiment [1] was -3.69%. The activity in experiment [2] was -8.83%; in experiment [3], -5.51%.

For the compound `CNS(=O)(=O)CC1CCC(N(C)c2ncnc3[nH]ccc23)CC1` (stereo not drawn), the activity change, negative = inhibition in experiment [1] is -4.35%. Moreover, the activity in experiment [2] is -58.2%; in experiment [3], -84.3%.

Turning to `CC1(C)CC[C@]2(C(=O)O[C@@H]3O[C@H](CO)[C@@H](O)[C@H](O)[C@H]3O)CC[C@]3(C)C(=CCC4[C@@]5(C)C[C@@H](O)[C@H](O)C(C)(C)C5CC[C@]43C)C2[C@@H]1O` (stereo partly drawn), the activity change, negative = inhibition in experiment [1] was -2.23% [at 19.1 µM]. For the same compound, the results for the activity in experiment [2] and in experiment [3] were -0.101% and -0.0843%, respectively.

For `C[C@@H](Oc1cc(-n2cnc3ccc(OC4CCN(C)CC4)cc32)sc1C(N)=O)c1ccccc1C(F)(F)F`, the Potency in experiment [1] was 24.1 µM (active). The activity in experiment [2] was -64.9%; in experiment [3], -73.6%.

The record behind these values is PubChem BioAssay (NCATS).
